This is part of a sample that, as a whole, favours compounds with a hit. Of some 83,000 tested, about 20% had one in any assay.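 Method: cells in 96-well plates; compound added at one concentration; 48 h incubation; percent growth measured; values under 10 scored active.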 Values without a mark were called inactive. The source made the active and inactive calls.

Seven molecules from PubChem BioAssay (NCI) can be followed below.

Among the test systems are SR leukemia; RPMI-8226 leukemia; OVCAR-8 ovarian; OVCAR-5 ovarian; OVCAR-4 ovarian; SK-OV-3 ovarian; IGROV1 ovarian; OVCAR-3 ovarian; HS 578T breast; NCI/ADR-RES ovarian; BT-549 breast; MDA-MB-435 melanoma; SW-620 colon; MCF7 breast; HCT-116 colon; HCC-2998 colon; KM12 colon.
Holding throughout (assay): NCI-60 one-dose screen, 48 h (100 = growth as untreated, 0 = no growth, -100 = all killed)
For the next test, the system named is T-47D breast. Particulars: 10 µM unless noted.

With `Cc1cccc(Cc2cnc(NC(=O)CCCOc3ccc(Cl)cc3)s2)c1`, the growth in the test with SR leukemia (10 µM unless noted) was 18.4%; with RPMI-8226 leukemia (10 µM unless noted), 22.9%; with OVCAR-8 ovarian (10 µM unless noted), 37.6%; in the test with OVCAR-5 ovarian (10 µM unless noted) it was 36.2%; in the test on OVCAR-4 ovarian (10 µM unless noted), 31.3%; in the test with SK-OV-3 ovarian (10 µM unless noted) it was 36.4%. For the same molecule, the growth with IGROV1 ovarian (10 µM unless noted) is 39.1%; in the test on OVCAR-3 ovarian (10 µM unless noted) it was 7.26% (active); in the test with HS 578T breast (10 µM unless noted) it was 21.4%; in the test on NCI/ADR-RES ovarian (10 µM unless noted), 32.3%; in the test on T-47D breast, 33.5%; in the test with BT-549 breast (10 µM unless noted), 61.5%. Further, the growth in the test with MDA-MB-435 melanoma (10 µM unless noted) is -53.2% (active); in the test with SW-620 colon (10 µM unless noted), 25%; in the test with MCF7 breast (10 µM unless noted), 20%; with HCT-116 colon (10 µM unless noted), 16.4%; with HCC-2998 colon (10 µM unless noted), 48.9%; in the test with KM12 colon (10 µM unless noted) it was 21.8%.
`O=C(CCCOc1ccc(Br)cc1)Nc1ncc(Cc2ccc(F)cc2)s1`: the growth with SR leukemia (10 µM unless noted) is 22.6%; in the test with RPMI-8226 leukemia (10 µM unless noted) it was 77.6%; in the test on OVCAR-8 ovarian (10 µM unless noted), 91.5%; in the test with OVCAR-5 ovarian (10 µM unless noted), 79.4%; in the test on OVCAR-4 ovarian (10 µM unless noted), 68.7%; in the test on SK-OV-3 ovarian (10 µM unless noted) it was 81.7%. For the same molecule, the growth with IGROV1 ovarian (10 µM unless noted) was 78.5%; in the test with OVCAR-3 ovarian (10 µM unless noted) it was 81%; with HS 578T breast (10 µM unless noted) it was 74.3%; in the test on NCI/ADR-RES ovarian (10 µM unless noted), 73.6%; with T-47D breast it was 58%; in the test on BT-549 breast (10 µM unless noted), 82%. The growth in the test with MDA-MB-435 melanoma (10 µM unless noted) was -27.2% (active); in the test on SW-620 colon (10 µM unless noted), 58.2%; in the test on MCF7 breast (10 µM unless noted), 23.7%; in the test with HCT-116 colon (10 µM unless noted), 36.6%; in the test with HCC-2998 colon (10 µM unless noted) it was 73.9%.
On to `CC(=O)/C=C/c1ccc(OCc2ccc(C(C)(C)C)cc2)cc1`, for which the growth in the test with SR leukemia (10 µM) was 65.9%; in the test with SR leukemia (100 µM) it was 29.5%; with RPMI-8226 leukemia (10 µM) it was 67.6%; in the test on RPMI-8226 leukemia (100 µM), 0.803% (active); with OVCAR-8 ovarian (10 µM), 90.5%; in the test on OVCAR-8 ovarian (100 µM), 23.2%. The growth in the test with OVCAR-5 ovarian (10 µM) is 89%; in the test with OVCAR-5 ovarian (100 µM), 37.6%; with OVCAR-4 ovarian (10 µM), 74%; in the test on OVCAR-4 ovarian (100 µM), 33.8%; in the test with SK-OV-3 ovarian (10 µM), 77.8%; in the test on SK-OV-3 ovarian (100 µM), 39.5%. In addition, the growth was 98.6% in the test on IGROV1 ovarian (10 µM); 81.6% in the test with IGROV1 ovarian (100 µM); 94.6% in the test on OVCAR-3 ovarian (10 µM); 47.1% in the test on OVCAR-3 ovarian (100 µM); 75.5% in the test on HS 578T breast (10 µM); 10.3% in the test on HS 578T breast (100 µM). Also, the growth with NCI/ADR-RES ovarian (10 µM) was 81.1%; with NCI/ADR-RES ovarian (100 µM) it was 7.42% (active); with BT-549 breast (10 µM), 103%; in the test on BT-549 breast (100 µM), 21.3%; in the test with MDA-MB-435 melanoma (10 µM), 78.4%; in the test on MDA-MB-435 melanoma (100 µM), 39.5%. The growth with SW-620 colon (10 µM) was 72.1%; with SW-620 colon (100 µM), 38.6%; in the test with MCF7 breast (10 µM), 66.6%; with MCF7 breast (100 µM), 41.8%; in the test on HCT-116 colon (10 µM), 68.9%; in the test with HCT-116 colon (100 µM), 25.3%. Also, the growth is 92.1% in the test on HCC-2998 colon (10 µM), 86.8% in the test on HCC-2998 colon (100 µM), 82.9% in the test with KM12 colon (10 µM) and 32.1% in the test with KM12 colon (100 µM).
As to `CCOc1ccccc1NC(=O)c1cc2ccccc2cc1O`, the growth was 45.5% in the test with SR leukemia (10 µM unless noted); 25.8% in the test with RPMI-8226 leukemia (10 µM unless noted); 52% in the test on OVCAR-8 ovarian (10 µM unless noted); 114% in the test on OVCAR-5 ovarian (10 µM unless noted); 61% in the test on OVCAR-4 ovarian (10 µM unless noted); 81.3% with SK-OV-3 ovarian (10 µM unless noted). Further, the growth in the test on IGROV1 ovarian (10 µM unless noted) is 60.3%; in the test on OVCAR-3 ovarian (10 µM unless noted) it was 18.2%; in the test with HS 578T breast (10 µM unless noted), 51.6%; in the test on NCI/ADR-RES ovarian (10 µM unless noted), 28.7%; in the test with T-47D breast, 51.7%; with BT-549 breast (10 µM unless noted) it was 85%. For the same molecule, the growth in the test with MDA-MB-435 melanoma (10 µM unless noted) was 49.4%; with SW-620 colon (10 µM unless noted), 64.7%; with MCF7 breast (10 µM unless noted), 70.3%; in the test on HCT-116 colon (10 µM unless noted) it was 31.9%; in the test on HCC-2998 colon (10 µM unless noted), 76.3%.
On to `Nc1ccc(-c2nc3ccc4[nH]ncc4c3c3c2CCCC3)cc1F`, for which the growth in the test with SR leukemia (10 µM unless noted) was 10.8%; in the test on RPMI-8226 leukemia (10 µM unless noted), 27.3%; in the test with OVCAR-8 ovarian (10 µM unless noted) it was 32.2%; in the test on OVCAR-5 ovarian (10 µM unless noted), 56.8%; with OVCAR-4 ovarian (10 µM unless noted) it was 50.2%; with SK-OV-3 ovarian (10 µM unless noted), -28.3% (active). In addition, the growth with IGROV1 ovarian (10 µM unless noted) is 10.9%; in the test on OVCAR-3 ovarian (10 µM unless noted) it was 37.3%; in the test on HS 578T breast (10 µM unless noted), 17.1%; in the test on NCI/ADR-RES ovarian (10 µM unless noted), 35.6%; with T-47D breast it was 14.6%; with BT-549 breast (10 µM unless noted), 10%. The growth is 14.2% in the test with MDA-MB-435 melanoma (10 µM unless noted); 18.7% with SW-620 colon (10 µM unless noted); 29.2% in the test with MCF7 breast (10 µM unless noted); 11.1% with HCT-116 colon (10 µM unless noted); 44.3% with HCC-2998 colon (10 µM unless noted).
For `COc1ccc(C/C(C)=C(/c2ccc(OCCN3CCCCCC3)cc2)c2ccc(OC(=O)c3ccccc3)cc2)cc1`, the growth was 71.3% in the test with SR leukemia (10 µM unless noted); 112% with RPMI-8226 leukemia (10 µM unless noted); 107% in the test with OVCAR-8 ovarian (10 µM unless noted); 98.2% in the test on OVCAR-5 ovarian (10 µM unless noted); 116% in the test on OVCAR-4 ovarian (10 µM unless noted); 93.7% with SK-OV-3 ovarian (10 µM unless noted). Further, the growth in the test on IGROV1 ovarian (10 µM unless noted) was 106%; with OVCAR-3 ovarian (10 µM unless noted) it was 117%; in the test on HS 578T breast (10 µM unless noted), 98.5%; in the test on NCI/ADR-RES ovarian (10 µM unless noted), 111%; in the test with T-47D breast, 71.9%; in the test on BT-549 breast (10 µM unless noted), 106%. Moreover, the growth was 104% in the test with MDA-MB-435 melanoma (10 µM unless noted); 98.4% with SW-620 colon (10 µM unless noted); 60.5% in the test with MCF7 breast (10 µM unless noted); 93.3% in the test on HCT-116 colon (10 µM unless noted); 105% with HCC-2998 colon (10 µM unless noted).
With `C=C1CC[C@@H]2[C@](C)(COC(C)=O)[C@H](OC(C)=O)CC[C@@]2(C)[C@@H]1CC(Nc1ccc(S(=O)(=O)Nc2nccs2)cc1)C1=CCOC1=O` (some centres not stated), the growth in the test with SR leukemia (10 µM unless noted) is -5.84% (active); in the test with RPMI-8226 leukemia (10 µM unless noted), -13.3% (active); in the test with OVCAR-8 ovarian (10 µM unless noted), 4.39% (active); in the test with OVCAR-5 ovarian (10 µM unless noted), 7.82% (active); in the test on OVCAR-4 ovarian (10 µM unless noted) it was 38%; in the test with SK-OV-3 ovarian (10 µM unless noted), 79.9%. Also, the growth with IGROV1 ovarian (10 µM unless noted) was 12.6%; with OVCAR-3 ovarian (10 µM unless noted), -70.2% (active); with HS 578T breast (10 µM unless noted), 51.9%; in the test on NCI/ADR-RES ovarian (10 µM unless noted) it was 9.2% (active); in the test with T-47D breast, 34.6%; with BT-549 breast (10 µM unless noted), -23.5% (active). Also, the growth was -8.31% (active) with MDA-MB-435 melanoma (10 µM unless noted); -72.7% (active) in the test on SW-620 colon (10 µM unless noted); -21.3% (active) in the test on MCF7 breast (10 µM unless noted); -30.4% (active) with HCT-116 colon (10 µM unless noted); 54.2% with HCC-2998 colon (10 µM unless noted).
